Columns and labels:
Experiment in all cases: log2 ratio of Biotin-Ahx-Ub-VS probe labelling (fragment/DMSO); higher = less target engagement (more negative = stronger competition), active = hit call of the paper (q ≤ 0.05, log2 ratio ≤ -1)
Conditions in all cases: compound concentration: 200 uM; treatment time: 3 h
USP9X = USP9X (UniProt Q93008)
How it was run: (§1)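 Using Biotin-Ahx-Ub-VS at 0.5 µM final for 1 h, DUBs were labelled in HEK293T lysate (495 µg per sample) that had first been treated in triplicate with fragment at 200 µM or vehicle for 3 h. NeutrAvidin enrichment, LysC and trypsin digestion and diaPASEF LC-MS/MS followed. Spectronaut label-free quantities were global-median-normalised. Values are average log2 fragment/vehicle ratios by unpaired t-test, using proteins with ≥2 unique peptides.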

UniProt O00487 = biological target: UniProt O00487
How it was run: as §1

UniProt O00507 = biological target: UniProt O00507
Chain of UniProt O00507 (O00507 whole entry): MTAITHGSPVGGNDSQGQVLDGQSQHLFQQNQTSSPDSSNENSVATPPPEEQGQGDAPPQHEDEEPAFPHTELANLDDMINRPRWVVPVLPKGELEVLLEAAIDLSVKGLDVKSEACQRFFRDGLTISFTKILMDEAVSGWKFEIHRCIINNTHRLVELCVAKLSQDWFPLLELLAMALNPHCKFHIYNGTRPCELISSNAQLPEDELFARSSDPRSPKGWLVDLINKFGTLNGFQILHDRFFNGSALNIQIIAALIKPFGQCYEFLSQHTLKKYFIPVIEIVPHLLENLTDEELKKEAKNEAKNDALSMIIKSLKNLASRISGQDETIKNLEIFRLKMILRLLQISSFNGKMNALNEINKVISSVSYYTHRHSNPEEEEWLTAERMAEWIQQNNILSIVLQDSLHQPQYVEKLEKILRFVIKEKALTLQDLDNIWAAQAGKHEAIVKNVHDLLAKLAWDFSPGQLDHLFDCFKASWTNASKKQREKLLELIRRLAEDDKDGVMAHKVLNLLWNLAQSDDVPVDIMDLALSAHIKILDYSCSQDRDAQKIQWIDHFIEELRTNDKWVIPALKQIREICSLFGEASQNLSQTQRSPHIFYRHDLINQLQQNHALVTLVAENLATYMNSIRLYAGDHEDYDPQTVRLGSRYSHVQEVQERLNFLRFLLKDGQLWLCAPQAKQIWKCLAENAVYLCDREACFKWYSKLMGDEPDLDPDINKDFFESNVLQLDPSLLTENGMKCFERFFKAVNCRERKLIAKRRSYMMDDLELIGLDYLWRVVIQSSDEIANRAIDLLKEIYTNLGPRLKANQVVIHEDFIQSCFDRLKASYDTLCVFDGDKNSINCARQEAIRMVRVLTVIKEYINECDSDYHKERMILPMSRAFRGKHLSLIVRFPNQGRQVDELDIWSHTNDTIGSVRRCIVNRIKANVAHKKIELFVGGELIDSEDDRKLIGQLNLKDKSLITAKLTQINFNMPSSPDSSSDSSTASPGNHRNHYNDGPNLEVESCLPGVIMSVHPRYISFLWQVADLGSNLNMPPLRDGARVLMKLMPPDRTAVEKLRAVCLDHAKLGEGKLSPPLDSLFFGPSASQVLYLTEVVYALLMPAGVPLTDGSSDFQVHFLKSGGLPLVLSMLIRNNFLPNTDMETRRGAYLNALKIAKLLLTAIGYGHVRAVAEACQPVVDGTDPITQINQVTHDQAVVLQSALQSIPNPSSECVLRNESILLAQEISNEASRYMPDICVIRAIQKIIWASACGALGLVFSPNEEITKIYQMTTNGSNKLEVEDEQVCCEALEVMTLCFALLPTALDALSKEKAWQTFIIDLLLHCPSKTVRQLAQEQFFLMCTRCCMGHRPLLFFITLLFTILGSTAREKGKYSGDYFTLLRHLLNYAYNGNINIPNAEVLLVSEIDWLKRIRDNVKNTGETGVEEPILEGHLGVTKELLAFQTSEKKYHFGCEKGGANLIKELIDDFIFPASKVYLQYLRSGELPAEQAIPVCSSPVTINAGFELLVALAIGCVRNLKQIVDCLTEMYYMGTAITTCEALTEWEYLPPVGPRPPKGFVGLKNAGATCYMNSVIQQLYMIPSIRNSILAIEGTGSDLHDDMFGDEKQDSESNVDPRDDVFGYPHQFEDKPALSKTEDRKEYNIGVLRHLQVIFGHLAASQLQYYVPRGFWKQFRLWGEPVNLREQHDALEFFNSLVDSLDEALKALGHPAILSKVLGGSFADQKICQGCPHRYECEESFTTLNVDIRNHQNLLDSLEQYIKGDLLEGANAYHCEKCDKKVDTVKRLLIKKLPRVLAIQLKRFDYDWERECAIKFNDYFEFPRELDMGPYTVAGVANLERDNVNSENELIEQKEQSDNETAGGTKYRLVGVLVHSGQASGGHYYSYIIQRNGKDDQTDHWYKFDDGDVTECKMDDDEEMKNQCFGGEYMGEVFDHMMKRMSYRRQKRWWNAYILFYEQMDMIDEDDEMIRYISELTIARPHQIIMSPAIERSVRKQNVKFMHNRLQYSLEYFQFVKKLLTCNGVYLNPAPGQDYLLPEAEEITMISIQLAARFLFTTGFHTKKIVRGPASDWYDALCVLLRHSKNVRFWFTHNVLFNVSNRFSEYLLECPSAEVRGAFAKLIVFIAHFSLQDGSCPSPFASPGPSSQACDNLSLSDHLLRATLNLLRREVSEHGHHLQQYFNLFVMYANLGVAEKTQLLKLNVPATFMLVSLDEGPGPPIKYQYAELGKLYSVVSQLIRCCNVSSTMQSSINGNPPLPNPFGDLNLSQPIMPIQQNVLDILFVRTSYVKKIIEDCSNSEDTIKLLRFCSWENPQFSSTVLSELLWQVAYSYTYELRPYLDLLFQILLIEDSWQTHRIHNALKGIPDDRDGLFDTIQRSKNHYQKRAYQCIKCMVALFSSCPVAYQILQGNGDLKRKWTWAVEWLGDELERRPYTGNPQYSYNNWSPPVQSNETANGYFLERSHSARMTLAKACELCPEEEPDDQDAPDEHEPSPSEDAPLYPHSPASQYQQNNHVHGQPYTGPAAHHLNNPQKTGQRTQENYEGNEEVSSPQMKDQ
How it was run: as §1

UniProt P51784 = biological target: UniProt P51784
How it was run: as §1

UniProt Q5T2D3 = biological target: T1, UniProt Q5T2D3
T1 sequence (whole entry): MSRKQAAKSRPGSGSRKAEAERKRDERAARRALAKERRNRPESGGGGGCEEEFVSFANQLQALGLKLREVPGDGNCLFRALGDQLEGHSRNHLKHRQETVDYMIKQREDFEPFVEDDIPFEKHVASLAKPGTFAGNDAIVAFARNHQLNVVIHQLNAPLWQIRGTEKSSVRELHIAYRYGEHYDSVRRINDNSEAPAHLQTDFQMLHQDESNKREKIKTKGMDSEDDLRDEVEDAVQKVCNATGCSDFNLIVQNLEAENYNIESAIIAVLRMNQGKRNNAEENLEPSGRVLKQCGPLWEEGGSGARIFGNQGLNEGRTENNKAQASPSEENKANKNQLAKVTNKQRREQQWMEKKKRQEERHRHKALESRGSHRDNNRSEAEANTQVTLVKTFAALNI
How it was run: as §1

UniProt Q8TE49 = biological target: T2, UniProt Q8TE49
T2 sequence (whole entry): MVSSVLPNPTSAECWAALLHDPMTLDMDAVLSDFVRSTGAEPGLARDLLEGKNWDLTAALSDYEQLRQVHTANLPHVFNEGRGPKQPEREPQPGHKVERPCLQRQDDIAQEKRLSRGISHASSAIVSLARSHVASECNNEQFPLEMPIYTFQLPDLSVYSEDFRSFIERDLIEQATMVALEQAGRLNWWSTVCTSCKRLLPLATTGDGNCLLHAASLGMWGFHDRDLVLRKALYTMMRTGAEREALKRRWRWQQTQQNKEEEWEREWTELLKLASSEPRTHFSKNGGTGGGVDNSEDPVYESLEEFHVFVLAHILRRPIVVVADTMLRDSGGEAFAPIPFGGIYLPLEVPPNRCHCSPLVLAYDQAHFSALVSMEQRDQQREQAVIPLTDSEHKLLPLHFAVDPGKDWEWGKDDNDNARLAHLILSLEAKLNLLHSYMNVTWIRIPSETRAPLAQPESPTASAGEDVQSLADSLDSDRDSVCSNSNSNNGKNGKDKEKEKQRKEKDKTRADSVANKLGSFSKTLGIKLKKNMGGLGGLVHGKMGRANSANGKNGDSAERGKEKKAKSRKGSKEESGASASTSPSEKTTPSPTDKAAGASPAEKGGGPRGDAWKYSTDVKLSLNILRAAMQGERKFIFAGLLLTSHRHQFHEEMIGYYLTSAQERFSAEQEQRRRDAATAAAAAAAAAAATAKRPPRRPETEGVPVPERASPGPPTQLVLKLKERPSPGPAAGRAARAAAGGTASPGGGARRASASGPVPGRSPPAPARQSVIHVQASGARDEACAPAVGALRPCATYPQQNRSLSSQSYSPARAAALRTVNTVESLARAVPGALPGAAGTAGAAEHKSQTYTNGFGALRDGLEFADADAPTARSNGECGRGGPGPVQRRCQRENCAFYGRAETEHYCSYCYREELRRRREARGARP
How it was run: as §1

UniProt Q9P2H5 = biological target: T3, UniProt Q9P2H5
T3 sequence (whole entry): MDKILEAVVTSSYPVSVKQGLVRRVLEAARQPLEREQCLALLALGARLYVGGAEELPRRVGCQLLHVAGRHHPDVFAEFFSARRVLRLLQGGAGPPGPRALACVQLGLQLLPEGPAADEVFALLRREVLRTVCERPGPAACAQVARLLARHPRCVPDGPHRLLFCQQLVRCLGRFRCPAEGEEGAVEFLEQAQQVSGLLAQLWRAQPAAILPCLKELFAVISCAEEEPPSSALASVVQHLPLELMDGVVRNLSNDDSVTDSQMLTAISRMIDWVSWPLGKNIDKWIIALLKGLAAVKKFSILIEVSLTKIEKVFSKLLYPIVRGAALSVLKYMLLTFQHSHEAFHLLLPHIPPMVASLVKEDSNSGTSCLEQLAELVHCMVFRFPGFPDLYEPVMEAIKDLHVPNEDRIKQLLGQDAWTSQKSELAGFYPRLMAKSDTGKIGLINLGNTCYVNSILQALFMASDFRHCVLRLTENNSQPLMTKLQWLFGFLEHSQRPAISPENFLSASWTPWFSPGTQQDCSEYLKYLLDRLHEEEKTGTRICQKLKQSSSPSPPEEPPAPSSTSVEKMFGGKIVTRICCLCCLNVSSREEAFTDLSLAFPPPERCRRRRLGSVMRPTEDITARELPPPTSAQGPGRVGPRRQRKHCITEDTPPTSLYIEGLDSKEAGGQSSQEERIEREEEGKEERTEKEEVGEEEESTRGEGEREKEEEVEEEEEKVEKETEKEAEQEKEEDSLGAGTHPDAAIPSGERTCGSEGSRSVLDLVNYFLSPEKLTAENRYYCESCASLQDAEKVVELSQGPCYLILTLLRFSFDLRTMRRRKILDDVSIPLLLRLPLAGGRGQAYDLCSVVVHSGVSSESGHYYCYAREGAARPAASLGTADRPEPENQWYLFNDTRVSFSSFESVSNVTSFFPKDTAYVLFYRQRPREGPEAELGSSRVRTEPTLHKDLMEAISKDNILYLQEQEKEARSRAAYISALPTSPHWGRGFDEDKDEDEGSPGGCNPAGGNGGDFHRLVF
How it was run: as §1

UniProt Q9UGI0 = biological target: T4, UniProt Q9UGI0
T4 sequence (whole entry): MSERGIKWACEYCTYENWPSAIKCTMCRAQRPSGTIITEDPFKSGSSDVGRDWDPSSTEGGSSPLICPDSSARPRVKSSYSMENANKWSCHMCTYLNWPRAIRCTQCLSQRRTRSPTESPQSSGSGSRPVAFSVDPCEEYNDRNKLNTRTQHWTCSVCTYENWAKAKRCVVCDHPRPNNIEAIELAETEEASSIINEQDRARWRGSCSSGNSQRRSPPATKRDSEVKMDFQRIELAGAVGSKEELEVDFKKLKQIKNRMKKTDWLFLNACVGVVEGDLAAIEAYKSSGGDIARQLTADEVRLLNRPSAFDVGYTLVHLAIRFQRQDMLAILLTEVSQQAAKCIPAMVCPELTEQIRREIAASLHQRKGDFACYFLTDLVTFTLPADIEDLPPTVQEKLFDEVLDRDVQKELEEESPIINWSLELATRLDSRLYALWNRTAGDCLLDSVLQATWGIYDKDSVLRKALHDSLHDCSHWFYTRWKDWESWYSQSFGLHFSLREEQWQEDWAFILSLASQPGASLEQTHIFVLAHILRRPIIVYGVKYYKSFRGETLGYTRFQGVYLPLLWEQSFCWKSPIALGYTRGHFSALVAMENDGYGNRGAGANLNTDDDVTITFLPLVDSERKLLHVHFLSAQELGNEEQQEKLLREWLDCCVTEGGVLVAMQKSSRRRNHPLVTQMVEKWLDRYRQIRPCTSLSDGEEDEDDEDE
How it was run: as §1

YOD1 = biological target: T5, YOD1 (UniProt Q5VVQ6)
T5 sequence (whole entry): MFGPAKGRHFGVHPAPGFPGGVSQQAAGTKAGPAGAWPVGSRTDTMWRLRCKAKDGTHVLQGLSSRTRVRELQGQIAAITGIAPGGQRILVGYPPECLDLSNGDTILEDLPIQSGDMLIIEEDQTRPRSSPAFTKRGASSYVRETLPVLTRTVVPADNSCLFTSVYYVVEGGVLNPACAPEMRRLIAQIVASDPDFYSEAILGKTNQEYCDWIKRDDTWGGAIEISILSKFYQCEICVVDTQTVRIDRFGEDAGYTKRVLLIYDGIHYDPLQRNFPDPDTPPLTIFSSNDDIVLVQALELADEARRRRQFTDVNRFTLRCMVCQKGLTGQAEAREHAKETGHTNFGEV
How it was run: as §1

Measured: log2 ratio of Biotin-Ahx-Ub-VS probe labelling

Chain of USP9X (Q93008 whole entry, the tested form may be a part): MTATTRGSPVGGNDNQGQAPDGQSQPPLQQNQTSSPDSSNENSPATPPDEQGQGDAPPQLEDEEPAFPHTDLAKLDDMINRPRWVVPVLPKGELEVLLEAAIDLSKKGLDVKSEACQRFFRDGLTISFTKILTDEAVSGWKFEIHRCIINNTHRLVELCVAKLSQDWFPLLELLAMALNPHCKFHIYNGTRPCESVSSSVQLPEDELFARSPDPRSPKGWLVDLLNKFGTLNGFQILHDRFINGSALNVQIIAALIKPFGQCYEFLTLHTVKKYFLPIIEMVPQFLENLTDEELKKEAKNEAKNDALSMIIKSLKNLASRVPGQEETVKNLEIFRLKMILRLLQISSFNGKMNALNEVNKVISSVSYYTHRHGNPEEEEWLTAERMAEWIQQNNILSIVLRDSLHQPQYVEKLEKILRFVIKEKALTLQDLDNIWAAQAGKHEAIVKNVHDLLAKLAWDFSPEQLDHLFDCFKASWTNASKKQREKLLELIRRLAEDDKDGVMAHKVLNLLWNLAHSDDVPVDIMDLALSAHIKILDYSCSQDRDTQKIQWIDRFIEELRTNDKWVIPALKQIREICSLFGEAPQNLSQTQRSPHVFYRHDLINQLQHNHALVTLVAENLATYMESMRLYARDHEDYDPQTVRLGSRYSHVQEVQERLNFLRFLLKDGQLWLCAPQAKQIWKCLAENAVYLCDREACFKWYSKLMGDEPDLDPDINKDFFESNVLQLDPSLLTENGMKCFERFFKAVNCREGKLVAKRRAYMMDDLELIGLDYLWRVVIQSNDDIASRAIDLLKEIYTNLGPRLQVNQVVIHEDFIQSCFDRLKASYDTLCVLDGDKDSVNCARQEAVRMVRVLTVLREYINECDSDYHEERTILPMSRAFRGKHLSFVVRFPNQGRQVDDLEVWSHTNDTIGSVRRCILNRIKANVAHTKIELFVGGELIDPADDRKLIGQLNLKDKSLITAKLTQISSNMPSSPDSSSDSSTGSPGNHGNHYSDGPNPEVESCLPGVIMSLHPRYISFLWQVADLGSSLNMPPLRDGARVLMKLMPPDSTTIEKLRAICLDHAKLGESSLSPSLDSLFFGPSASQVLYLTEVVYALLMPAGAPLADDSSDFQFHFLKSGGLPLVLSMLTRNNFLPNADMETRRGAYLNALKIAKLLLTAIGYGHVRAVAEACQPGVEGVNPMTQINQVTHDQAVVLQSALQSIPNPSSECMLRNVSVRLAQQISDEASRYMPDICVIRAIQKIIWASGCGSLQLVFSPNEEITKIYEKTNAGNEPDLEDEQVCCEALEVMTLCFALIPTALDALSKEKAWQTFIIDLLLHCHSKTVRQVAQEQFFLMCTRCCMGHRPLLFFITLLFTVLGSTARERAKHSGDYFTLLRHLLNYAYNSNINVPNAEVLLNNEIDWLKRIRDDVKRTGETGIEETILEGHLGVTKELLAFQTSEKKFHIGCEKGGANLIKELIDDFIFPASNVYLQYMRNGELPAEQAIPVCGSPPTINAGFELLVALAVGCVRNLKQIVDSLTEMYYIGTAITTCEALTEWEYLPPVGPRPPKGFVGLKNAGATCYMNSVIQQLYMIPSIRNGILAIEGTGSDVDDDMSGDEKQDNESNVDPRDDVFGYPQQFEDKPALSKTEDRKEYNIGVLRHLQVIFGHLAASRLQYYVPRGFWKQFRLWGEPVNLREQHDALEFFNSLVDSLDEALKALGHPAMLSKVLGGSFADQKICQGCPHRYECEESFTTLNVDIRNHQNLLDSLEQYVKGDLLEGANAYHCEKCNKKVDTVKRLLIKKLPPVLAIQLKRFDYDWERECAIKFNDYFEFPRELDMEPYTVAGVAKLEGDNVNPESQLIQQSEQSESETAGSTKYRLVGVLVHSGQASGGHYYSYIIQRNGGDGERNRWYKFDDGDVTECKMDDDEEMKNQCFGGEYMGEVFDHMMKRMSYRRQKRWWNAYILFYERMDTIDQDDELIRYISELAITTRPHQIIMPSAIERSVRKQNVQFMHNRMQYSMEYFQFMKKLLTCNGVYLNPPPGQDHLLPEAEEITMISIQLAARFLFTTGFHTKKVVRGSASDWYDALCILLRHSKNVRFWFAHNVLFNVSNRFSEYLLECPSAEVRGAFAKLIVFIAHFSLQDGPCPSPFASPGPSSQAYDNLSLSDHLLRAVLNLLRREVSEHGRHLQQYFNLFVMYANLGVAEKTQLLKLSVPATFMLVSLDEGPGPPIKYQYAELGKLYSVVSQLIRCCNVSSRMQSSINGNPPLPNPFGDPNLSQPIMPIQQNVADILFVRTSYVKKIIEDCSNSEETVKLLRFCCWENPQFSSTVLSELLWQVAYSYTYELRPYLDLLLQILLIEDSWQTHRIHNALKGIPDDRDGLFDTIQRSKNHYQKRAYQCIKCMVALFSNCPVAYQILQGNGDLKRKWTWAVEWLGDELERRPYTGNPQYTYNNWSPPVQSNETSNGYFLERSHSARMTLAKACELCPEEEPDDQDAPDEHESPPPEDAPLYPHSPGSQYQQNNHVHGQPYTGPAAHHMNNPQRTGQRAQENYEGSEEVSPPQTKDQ

O=C(CCl)N1CCC(O)(Cc2ccc(F)cc2)C1 (centres undefined)
inactive: USP9X 0.0751 | UniProt O00487 -0.0616 | UniProt O00507 -0.253 | UniProt P51784 0.313 | UniProt Q5T2D3 -0.16 | UniProt Q8TE49 -0.0913 | UniProt Q9P2H5 0.0413 | UniProt Q9UGI0 -0.196 | YOD1 0.2
